# Test results taken from paper PMC9911399, “Two distinct binding modes provide the RNA-binding protein RbFox with extraordinary sequence specificity”.
# Residue numbers refer to the chain shown, from its start. The full ranking holds about 16,000 sequences; the median of “ka relative to ugcaugu” is about 0.096, and the highest 2% start at about 0.35. Shown is part of a subset that was picked to be rich in the highest values.
# T1: RBFOX1 RRM RbFoxmut (Fox-RRM*) (Homo sapiens, UniProt Q9NWB1 109-208, R118D;E147R;N151S;E152T)
# T1 sequence: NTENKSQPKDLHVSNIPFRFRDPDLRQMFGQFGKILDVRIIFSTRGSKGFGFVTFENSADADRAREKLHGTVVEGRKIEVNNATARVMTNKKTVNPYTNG
# B1: GGGAACG (DNA:RNA)
# RNA: GGGAGACCGGAAUUCAGAUUGUCCGGGAACGUUAAAUCCCGUCGUAGCCACCA
# DNA 1: CAATCTGAATTCCGGTCTCCC
# DNA 2: TGGTGGCTACGACGGGATT
# B2: CAGAACG (DNA:RNA)
# RNA: B1 RNA with G25C, G26A
# DNA 1: CAATCTGAATTCCGGTCTCCC
# DNA 2: TGGTGGCTACGACGGGATT
# B3: UGAACGU (DNA:RNA)
# RNA: B1 RNA with G25U, G27A, A29C, C30G, G31U
# DNA 1: CAATCTGAATTCCGGTCTCCC
# DNA 2: TGGTGGCTACGACGGGATT
# B4: GUGAACG (DNA:RNA)
# RNA: B1 RNA with G26U
# DNA 1: CAATCTGAATTCCGGTCTCCC
# DNA 2: TGGTGGCTACGACGGGATT
# B5: AGGACCG (DNA:RNA)
# RNA: B1 RNA with G25A, A29C
# DNA 1: CAATCTGAATTCCGGTCTCCC
# DNA 2: TGGTGGCTACGACGGGATT
# B6: GAACGUG (DNA:RNA)
# RNA: B1 RNA with G26A, G27A, A28C, A29G, C30U
# DNA 1: CAATCTGAATTCCGGTCTCCC
# DNA 2: TGGTGGCTACGACGGGATT
# B7: GAGAACG (DNA:RNA)
# RNA: B1 RNA with G26A
# DNA 1: CAATCTGAATTCCGGTCTCCC
# DNA 2: TGGTGGCTACGACGGGATT
# B8: AGGAACG (DNA:RNA)
# RNA: B1 RNA with G25A
# DNA 1: CAATCTGAATTCCGGTCTCCC
# DNA 2: TGGTGGCTACGACGGGATT
# B9: AGAACGU (DNA:RNA)
# RNA: B1 RNA with G25A, G27A, A29C, C30G, G31U
# DNA 1: CAATCTGAATTCCGGTCTCCC
# DNA 2: TGGTGGCTACGACGGGATT
# B10: UGGACAG (DNA:RNA)
# RNA: B1 RNA with G25U, A29C, C30A
# DNA 1: CAATCTGAATTCCGGTCTCCC
# DNA 2: TGGTGGCTACGACGGGATT
# B11: CCUUCUU (DNA:RNA)
# RNA: GGGAGACCGGAAUUCAGAUUGUCCCCUUCUUUUAAAUCCCGUCGUAGCCACCA
# DNA 1: CAATCTGAATTCCGGTCTCCC
# DNA 2: TGGTGGCTACGACGGGATT
# B12: UCGGAUG (DNA:RNA)
# RNA: B1 RNA with G25U, G26C, A28G, C30U
# DNA 1: CAATCTGAATTCCGGTCTCCC
# DNA 2: TGGTGGCTACGACGGGATT
# B13: GAAGCGU (DNA:RNA)
# RNA: B11 RNA with C25G, C26A, U27A, U28G, U30G
# DNA 1: CAATCTGAATTCCGGTCTCCC
# DNA 2: TGGTGGCTACGACGGGATT
# B14: CCGCAUG (DNA:RNA)
# RNA: B11 RNA with U27G, U28C, C29A, U31G
# DNA 1: CAATCTGAATTCCGGTCTCCC
# DNA 2: TGGTGGCTACGACGGGATT
# B15: GUUUUUU (DNA:RNA)
# RNA: B11 RNA with C25G, C26U, C29U
# DNA 1: CAATCTGAATTCCGGTCTCCC
# DNA 2: TGGTGGCTACGACGGGATT
# B16: GCCAUGU (DNA:RNA)
# RNA: B11 RNA with C25G, U27C, U28A, C29U, U30G
# DNA 1: CAATCTGAATTCCGGTCTCCC
# DNA 2: TGGTGGCTACGACGGGATT
# B17: GCAAUGU (DNA:RNA)
# RNA: B11 RNA with C25G, U27A, U28A, C29U, U30G
# DNA 1: CAATCTGAATTCCGGTCTCCC
# DNA 2: TGGTGGCTACGACGGGATT
# B18: GCAUAGU (DNA:RNA)
# RNA: B11 RNA with C25G, U27A, C29A, U30G
# DNA 1: CAATCTGAATTCCGGTCTCCC
# DNA 2: TGGTGGCTACGACGGGATT
# B19: CGCAUUG (DNA:RNA)
# RNA: B1 RNA with G25C, G27C, A29U, C30U
# DNA 1: CAATCTGAATTCCGGTCTCCC
# DNA 2: TGGTGGCTACGACGGGATT
# B20: CGCAUGU (DNA:RNA)
# RNA: B11 RNA with C26G, U27C, U28A, C29U, U30G
# DNA 1: CAATCTGAATTCCGGTCTCCC
# DNA 2: TGGTGGCTACGACGGGATT
# B21: GCAUGUU (DNA:RNA)
# RNA: B11 RNA with C25G, U27A, C29G
# DNA 1: CAATCTGAATTCCGGTCTCCC
# DNA 2: TGGTGGCTACGACGGGATT
# B22: CCCCGCA (DNA:RNA)
# RNA: B11 RNA with U27C, U28C, C29G, U30C, U31A
# DNA 1: CAATCTGAATTCCGGTCTCCC
# DNA 2: TGGTGGCTACGACGGGATT
# Biological target: T1, RBFOX1 RRM RbFoxmut (Fox-RRM*)
# Assay: EMSA; HiTS-Eq, 1 nM pool, 10 min; buffer printed only for the single-RNA assays: 10 mM Tris pH 7.5, 150 mM NaCl, 3.4 mM EDTA, 0.001% NP-40, 30 C
# Conditions: tags: His6 N-terminal (pET28a); label: 5' 32P
# In short: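 Purified RbFox RRM (wild type or mutant) was equilibrated for 10 min in 50 µL with 1 nM of a 5′-radiolabelled pool of RNA with 7 randomized nucleotides, its flanks annealed to DNA oligonucleotides, across increasing protein concentrations. Free RNA was separated by 8% native PAGE, excised, reverse-transcribed, PCR-barcoded and sequenced on an Illumina HiSeq 2500. Relative association constants came from read-count changes of each variant against the control reaction, normalised to the cognate motif.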
row,Binder,binding signal
1,B1,0.472 KA relative to UGCAUGU
2,B2,0.168 KA relative to UGCAUGU
3,B3,0.242 KA relative to UGCAUGU
4,B4,0.538 KA relative to UGCAUGU
5,B5,0.183 KA relative to UGCAUGU
6,B6,0.226 KA relative to UGCAUGU
7,B7,0.347 KA relative to UGCAUGU
8,B8,0.576 KA relative to UGCAUGU
9,B9,0.149 KA relative to UGCAUGU
10,B10,0.0526 KA relative to UGCAUGU
11,B11,0.0561 KA relative to UGCAUGU
12,B12,0.119 KA relative to UGCAUGU
13,B13,0.0921 KA relative to UGCAUGU
14,B14,1.13 KA relative to UGCAUGU
15,B15,0.0932 KA relative to UGCAUGU
16,B16,0.188 KA relative to UGCAUGU
17,B17,0.12 KA relative to UGCAUGU
18,B18,0.192 KA relative to UGCAUGU
19,B19,0.179 KA relative to UGCAUGU
20,B20,1.08 KA relative to UGCAUGU
21,B21,0.776 KA relative to UGCAUGU
22,B22,0.118 KA relative to UGCAUGU
